Results as given in the supplement of paper PMC10681739.
In all, about 4,100 sequences were measured (“arbitrary fluorescence units”: median about 780, highest 2% from about 22,000 on). The entries come from a sample that favours the highest values as a whole.

Biological target: T1, ETS1 (UniProt P14921)
T1 sequence: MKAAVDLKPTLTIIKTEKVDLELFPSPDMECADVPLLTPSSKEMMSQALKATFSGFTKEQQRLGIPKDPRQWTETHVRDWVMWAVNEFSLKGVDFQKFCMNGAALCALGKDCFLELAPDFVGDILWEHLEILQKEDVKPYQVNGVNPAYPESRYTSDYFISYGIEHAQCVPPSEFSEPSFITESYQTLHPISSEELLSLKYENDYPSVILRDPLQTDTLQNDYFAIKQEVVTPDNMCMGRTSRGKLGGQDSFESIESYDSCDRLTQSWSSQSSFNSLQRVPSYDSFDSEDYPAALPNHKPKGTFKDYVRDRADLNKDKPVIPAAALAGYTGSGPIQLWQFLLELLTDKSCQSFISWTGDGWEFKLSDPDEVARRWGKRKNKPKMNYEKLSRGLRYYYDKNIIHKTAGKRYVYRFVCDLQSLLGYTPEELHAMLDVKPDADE
Assay: ETS1 binding intensity (PBM fluorescence), ETS1 alone (arbitrary fluorescence units); higher = stronger binding
Settings: ETS1 concentration 1 nM; RUNX1 concentration 0 nM
Method: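 gcPBM on 36-bp genomic-derived probes (partner site mutated) containing one ETS1 site and no RUNX1 site. Recombinant human ETS1 (1 nM) was incubated alone or with RUNX1 (25 nM) and detected by anti-ETS1 antibody fluorescence. Values are medians over 4 replicate spots (not normalised). The probes sit in constant array flanks that are not printed.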

| Sequence | ETS1 binding intensity |
| --- | --- |
| GCGGAGCTTGTAGGCCAGGAGGACTTCCGGGTGGGT | 2220 |
| CCAGAGGGCGGAAGTGGGAGCTGCGACGGCGCTCCC | 7030 |
| ACACCGTGCTTTTCGGTTCCCGGAAGTCCTTCAGGC | 1560 |
| GCCTGCGCTCTTTCCGGTAGCCAGAGCCTCGTCTAA | 8280 |
| TGCGCCGGAAGTGCATGAGCTGCCGATGAGGTGCTT | 8970 |
| CGCCTCATTTCCTGTGCAACTGCTGTAAAAATAGGA | 22400 |
| TTCACGCTCCGTAAGCTCGCTCCTTCCGGGACGCAG | 643 |
| GACAAGATTGCAGGTGGCAACCCCATCCGGTTTGTT | 1400 |
| GGGGCGATTACAGAACGGGTAACTCAGGATGATTCA | 541 |
| TCACAATCGCTCACAAAGACAGGAAGTAACTGTCAG | 3450 |
| TTTCTGATTGTAGTTTCAAATTATTTCCTGTGTTGG | 1770 |
| GGCCGACGGGAAGTGTAGTCCGGCCTGCAGTCCGGG | 1970 |
| CAGCATGAGGGTGCACACACCGCTTCCTTAGAGGTT | 757 |
| GAGCTGCAAGTCACAAAGACCGGAAGTGCGCGTACG | 26000 |
| CCCACTTCCTGTCCCTGCATGCTCTGGGGCAGGCAG | 31100 |
| CCCAGAGCTTCCGATTGGCTCTTCTGAGGTGGCGGG | 1750 |
| CCCGGCGGCTACTTTCGGTCACTTTCGCCGGAACCT | 444 |
| CCGCCGACACACTTCCGGCGGCCACCAGAGGGTATT | 21200 |
| GCCGCTGGGTAGGCGGAAGTAGCCGCTGGCATGGCA | 2800 |
| GCGAGAGGGAGGAAGTGACTCACCAACCCCAACAAA | 2690 |
| CCACCGTGCTGTAAACTGCACTTCCTCACTTAGCAC | 870 |
| TGTTGCCACTGTTAGACTAGAGAGCATCCTGTTGTT | 851 |
| TGGAGCTGTTACGGGGTCCGCGGGGAAGTCTTGGCA | 364 |
| AATGAGCCCCAGAACCCTTTTCCTTCCGGCCTGTGC | 1520 |
| CAGGGATTCCGGCTGAGTGCGGCCCCCTCAGCCTCC | 606 |
| TTTCCACTTCCTGTTCTACTTGGGGCTACTGACTCA | 25500 |

| Sequence | ETS1 binding intensity |
| --- | --- |
| CTCCTGGGCTTGTAGTTAGAACATCCTGCAGCAAAG | 1130 |
| GAAGGGAGGAAGCCTGAGAACTGTTGTCTCCTGAAG | 424 |
| ACAAAAAAATCACACACCCAACGGAAACCATAGAGA | 669 |
| GATGACTTCCTCAGTTCAGGGCTATGTACGGGGGAG | 4670 |
| CCGGTCGGGGCTGCAGCCGCTTCCGGAGCCGCGGGC | 3060 |
| GCACGTGTTTCCTGGGGCTGCACCCCAGCACCACAC | 2380 |
| GTGTCCTGTGCTCTCCTCTGCGCCACTTCCCTGCCT | 623 |
| ACTTGGCAGTTCCGGGTCCGCGCCCCAGCGCGCCAC | 2630 |
| ACTCACTTCCGTTTAGCTTATCAACTACCAAGAGAC | 35500 |
| AGCTTTTCTGAGAGCGCGGGCAGGATGTGACCTCCC | 675 |
| GTAGGGCCGGACGGCAGGCTCCGGGATAGCGCCACG | 416 |
| CACCCAAGGATATGCTTTTTTTTGGCAAGTCACATC | 604 |
| TGCTTCCGGCGGGCGCTTGCTCCCCGAGGTCGGCAA | 24800 |
| TAGGGGCTGAGGGTCCGGGCGGAAGTGGGGCAGGCG | 2500 |
| CGGGACAGCGACGGGCCAGGTGACCGGAAGAGGCCG | 1770 |
| GAAGTCACATCCTGTCTGTTGGGGCAGGGCACAGAG | 23500 |
| AGTTGCTAAGGAAATGACTGCCTGCAGCGCCTGGCC | 610 |
| GGTCCAGGAAGACGTCAAGGGCTTGGATTTGTAAAC | 437 |
| GGTCACGTGTCCACGGGGACCGGAAGTGGCGCCCGG | 14400 |
| CTCTGCTTCCTGTCTTTGAATGCCTCTGTGATTTTC | 13400 |
| TGCTCCACTCGGAAGTGGTGCCGAAGCTCTTCGATG | 905 |
| TCTGTCGCACATCCGGTGTGAGCTTCGGGGCGGTGG | 22500 |
| TTGTGGACGCGGATTTGGGGGCGGGTATCCGGGCCT | 564 |
| GAACTTCCGGGACCACGTGACGTAGAACTACAACAA | 32800 |
| GCCCGGCTTAGCCGCGTCGCGGAAGTCCGCTCTCTG | 397 |
| ACCAAGTTTCGGGCAGGATCTTCCTGTAGTTTGCCT | 566 |

| Sequence | ETS1 binding intensity |
| --- | --- |
| AGACCCTGTTGTCACATGGCAGGAAGTCTGCAGGTT | 1060 |
| TGACATTTCCGGCCCCACCTCGGCCTGCAGCGCCGC | 40200 |
| CTGCCAGAGCACACAGTTTGCACTTCCGGGGCGGGC | 2710 |
| AGCGCTTCCTGGCTCCGGCCCCGCCCCTGCAGTCGG | 6440 |
| TTCTCTGGGGACAATTAGGGTTTCTGGGTTTCCTGA | 457 |
| CTTCCTTCCCTTCCTTCTGCTCCCTCCCAGAGCCGC | 852 |
| CGATTCCGGATTGGTCCAATTCCAGCGCCGAAGCCC | 673 |
| CCTGCTGTGACTTCGGCTGTTTTCCTGGCCTGTGAG | 387 |
| CCCCTCACTTCCCTCAACCCTTCCCATAAACTGGGA | 1620 |
| CCCACTTCCTGTCTGCTTCCCTCCTCCGCTCAGACC | 28400 |
| TGCGCTCGATTGTGAGCGGGGGCGGAAAGAGGCGCC | 471 |
| CAGATTTCCGGCTTCTGAGGAGCTGCCCTACCCCAG | 38200 |
| GCAGATATCACAGACTCTCTCCTTTCCTGCTGAATA | 546 |
| CCATTGGCGGGCGGCTTGAATGACGGAAGTGACGGC | 872 |
| GAGAACTTCCGGTGCGCTCCCCGGGACTGCAGTCCC | 46000 |
| TGGAAGAGCCCCACGACATGTGCTTCCTGCGTGCTG | 596 |
| GCCCTACCCAGCGGCGGCCGGACGCTTCGGCGCAGG | 435 |
| AGTTTTCCGTCGGGCTCCCAGTGACGCCGAAGAGGT | 2580 |
| TCAGGAGCCACGGACGGGCGGGGCTTCCGGGAGCAA | 1170 |
| AACATCCTGTGTAAAGAGAATTGAATGTAGTTTTCT | 25200 |
| GACGCAGCCCCAGAGCGATTCGCGTCCCGGAAGCGG | 491 |
| CGTCCCCGAAAAGCCGCGGCAGAAACTTCCGGCGGT | 3130 |
| TATCATTTTTACGACAGAGGTACAGGAAATTGTTTC | 733 |
| CCGCCCACTTCCGTGTGGCCGCCGATTGGTCTTGCC | 7350 |
| GACTTCCTGTTGAAGATTGGCCTCTTCGGTAGCACA | 44600 |
| CTGTCGTGACCCGGCAGGAGTAGCGTCGGAAGCAAT | 403 |

| Sequence | ETS1 binding intensity |
| --- | --- |
| TTCGCTCCCTGAATCGCGTCGCTTCCTGAGCCGCGC | 454 |
| CATCTGTTGTCTCCTTGAAGTCACATCCCACAGGAG | 438 |
| GAGAAACGTCAGGCATGGCCGGGCCACCAGGAAAAC | 347 |
| TTTCTTCCTGTTTGCATCACCCCAAATCCACTATCA | 16900 |
| GAAGAGACTCCCGCCACCTTGGCCGTTTCCCCTGAT | 318 |
| ACAGAGGTGCTACCCCAAGGACCGGAAGCAGAGACC | 3940 |
| CGACGTCACTTCCGCTGGTTCAAGCACCGTGAGACT | 21400 |
| GCAGGACTTCCTGTGTTGTGCTAACCCCAAATTACA | 22100 |
| TGCCGCCTGCAGCACCCTCCCCATTTCCTGGCTGTA | 1190 |
| GCGCACTTCCGGGCTGGTGAACGCGTTGACGTCACC | 35400 |
| AAAGCATTTCCTGCCTTGACTTAACTACAAGACAGG | 25700 |
| TTTCTGACTTCCTGTGTGCTTCAGAAACCCCAATGA | 25100 |
| GTGAGCTTCCCGGCGCGCGGGGGGCGGTGCGCCTTC | 797 |
| AGCTTCCGAGTCTGTTGTGGAGTGGGAACAGCGACT | 2510 |
| AAATCAAAACCCCAATCAGATACCACTTCCTGCCCA | 2350 |
| CTGCTTGAGGGTGGAGGGGAGCTTCCGAAGGAGGCC | 536 |
| TGGCGGGAGAACTTCCCCCTGTGCGCTCGCGACGTG | 775 |
| GGGACTGCAGTCCCGGGGAGCGCACCGGAAGTTCTC | 4610 |
| CTCCAAGCCCAGAGAGCACCCCTTCCTGCCCGGACA | 737 |
| TCTCCCTGCCCGCGAGTCAAAGCCACTTCCTTTTCC | 917 |
| CCGGGCGCCACTTCCGGTCCCCGTGGACACGTGACC | 53800 |
| TGTGTAATCCCCACGACAACCTAGGAAGTGGGAAAA | 410 |
| CTTTTTGATTTCCTCAAGCATCCCAGAAATACACAG | 2020 |
| GGACCGGAAGTTAAGGCGTTCGCGGCGTGTGATAAG | 22900 |
| AGTAACCAGCAGGCTGTGCCGGCAGGATGTTGTCTT | 469 |
| CACCTGACTACAAGGCACACGAACATCCTTATCACA | 655 |

| Sequence | ETS1 binding intensity |
| --- | --- |
| CGAGAACGGCGCCACTGAGGAACCGGAAACAAGCCA | 3230 |
| CGGGACTTCCTGTCTTCCCTGTCGCGGAGCTCTGAA | 27000 |
| CTTAGCGGAAGAGGCGTGACCCAGGCGTACCCCAGG | 1380 |
| CCCAATTTCCTTTGCTCTGCTGTCTGCCAACCCCAA | 3560 |
| AAGCTTCCTGGCCCTTTAAAAATGGAGGTTCCGCAC | 4840 |
| GGACGCTTCCGGTGGAAGGGAGCTGTTACGGGGCTT | 32900 |
| GTCTTACTTCCTGTCCCCGCCCACCTCGACTGTCTT | 22700 |
| CTGAAACAGGAAACAGACAAAGTCACAAGGTTCGCA | 5430 |
| GAGGGCTGCTTCCTGCTCTGTGGAGGCCGCTGAGGG | 6710 |
| GGCCTCGCGGCGTCTCTGCTGCTTCCGCCTTCCCGG | 854 |
| GCTGCTTCCGGCCGCTGGTCGCAGGGCTGAGGGACT | 26400 |
| GTAGCAACAGCAGGCTCACACACCGGAAGTGCTCGC | 9380 |
| GCCACCTTACGACAGCTGTACAGAGCTTCCTTTAGC | 390 |
| AGCACCCCATTCTACACCTCCAGCTCATCCTGCGTC | 389 |
| CGGGAATCCACGGAATTTACTGCCGGAAGTTCGGCG | 2700 |
| GTCCCCTCGGTGTCACAGCAATATCCGTTCTTTGAT | 1190 |
| GCTCGCAGCCCCAAGAGGTGGCCTTCGGTTCCGGGG | 382 |
| CCTTTGGGGTAGCAGTGGCCCCGCGCGGAGGAAGTT | 303 |
| TGGGGCCTTGTTATCACAGCACTTCCTGTTTGCTTT | 7990 |
| GTGGGGCGGGCTTCCGGCGCTCCCACCGTGAGCCGA | 8140 |
| CACGGTCTTTGCCGCTCAGCTTCCCGGAGTCCGCGC | 458 |
| AGCACTTCCGTTTGGGCAGGGCTGAGGGCCGGAGGG | 16800 |
